Most compounds without a hit are left out; they make up all but 4.3% or so of the library.
TRPM1 prom inh = inhibitors of MITF-dependent TRPM1 promoter reporter, primary screen, cell-based, SK-MEL-5, single point, luciferase. inhibition, % at 12.5 µM. 0.83% of 330,000 active. SK-MEL-5 TRPM1 promoter luciferase, 24 h;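 active = mean inhibition across replicates of 60% or more, whatever share of single replicates reaches that level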
HIF-2a block = HIF-2a reporter inhibitors, primary screen, luminescence, 786-0 RCC cells; 786-0 RCC cells HIF-2a reporter, luciferase luminescence, overnight; inhibition, % at 18.8 µM; 0.72% of 360,000 active; AID 624352, 2012;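 active = inhibition of the luminescence signal of 40% or more relative to plate controls, in a single-dose primary screen at 18.75 µM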
CF NFkB block = inhibitors of PAF-induced NF-kB signaling, primary screen, cell-based, GFP fluorescence, uHTS | KKLEB NF-kB-GFP reporter, GFP fluorescence overnight | inhibition, % at 5 µM | 0.86% of 360,000 active | AID 588850, 2011;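 active = at least 50% inhibition at 5 µM, scaled per plate between neutral and stimulator controls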;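 also: PAF is a Pseudomonas aeruginosa culture filtrate used as stimulus; plate controls were PAF-stimulated DMSO wells for no effect and unstimulated DMSO wells for full effect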
CHOP inh = inhibitors of CHOP promoter induction, primary screen, cell-based, unfolded protein response, luciferase reporter; 3.8% of 220,000 active; CHO-K1 CHOP-promoter luciferase, tunicamycin-induced, 15-18 h; inhibition, % at 10 µM; AID 2732, 2010;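 active = compounds that reduced the stress-induced luciferase reporter signal by more than about 70% of percent inhibition, limit read from the data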;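 also: 0% = tunicamycin plus vehicle and 100% = wells without tunicamycin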
Peg3 promoter = Peg3 promoter-driven luciferase inhibitors, primary screen, cell-based, HeLa, luciferase luminescence | AID 588405, 2011 | HeLa PEG-Prom luciferase reporter, overnight | 1.7% of 360,000 active | inhibition, % at 20 µM;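 active = inhibition of at least 50% at 20 µM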
KKLEB cytotox = cytotoxicity in KKLEB CF airway cells, primary screen, cytotoxicity control for CF NF-kB inhibitor project, cell-based, uHTS, fluorescence assay plates. KKLEB CF airway cells viability, ATPlite luminescence, overnight; hits give low values; cells stimulated with P. aeruginosa culture filtrate. activity change (cytotoxicity), % at 5 µM. 0.36% of 360,000 active. AID 602141, 2011;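 active = corrected activity change at or below -50% at 5 µM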
* marks the source's active call; other numbers are inactive results; / = no result given; ! = a repeat was not active.

SMILES	TRPM1 prom inh	HIF-2a block	CF NFkB block	CHOP inh	Peg3 promoter	KKLEB cytotox
C=CCn1c(-c2csc3c2CCC(C)C3)n[nH]c1=S (stereo unspecified)	0.7	-36.5	1.9	80.1*	-10.3	4.9
C1CCCCCC(NCCN2CCNCC2)CCCCC1	46.5	-1.5	14.8	-25.6	100.9*	-10.6
NS(=O)(=O)c1ccc(CNC(=O)c2ccc(NS(=O)(=O)c3ccc4[nH]c(=O)[nH]c4c3)cc2)cc1	-4.2	2.4	-25.0	/	6.3	5.1
CCc1cc2ccc(OC)cc2nc1SCC(=O)Nc1cc(C)on1	6.8	15.0	36.1	82.5*	19.5	-24.8
CC12CCC(O)CC1=CCC1C2CCC2(C)C3=NN=CC3CC12 (stereo unspecified)	3.3	6.7	38.1	/	51.2*	-11.0
COc1ccc2oc(C(=O)OC(C)C(=O)N3C(C)CCCC3C)c(C)c2c1 (stereo unspecified)	-10.2	-67.7	11.1	/	-26.8	-16.1
Fc1ccc(-c2csc(-c3ccncc3)n2)cc1	-22.7	-204.6	-59.4	-6.6	-118.3	20.7
COc1ncnc2c1ncn2CCCNCCCN1CCCC1=O	/	7.8	-1.5	/	1.4	11.7
CN(C)C(=S)Oc1ccccc1C1(C)OCCO1	/	3.0	4.3	/	10.0	-5.7
CCCC(=O)c1ccc(N2CCN(C(=O)c3cccs3)CC2)c(F)c1	-47.8	-36.9	-10.2	/	-52.6	9.8
Cc1cc(NC(=O)CSc2nc(-c3cccs3)nc3ccccc23)no1	10.6	3.2	15.5	/	28.0	-6.1
COCCCn1c2nc3ccccc3nc2c2c(=O)n(-c3ccccc3OC)cnc21	-10.4	11.1	5.4	3.9	2.2	4.8
Nc1nc2c(nnn2C2CC(O)C(CO)O2)c(=O)[nH]1 (stereo unspecified)	/	-16.6	3.3	/	8.6	-4.3
COCc1cc(C)nc(OCC(=O)N/N=C/c2ccc(-c3cc([N+](=O)[O-])ccc3Cl)o2)c1C#N	3.8	2.2	8.3	92.3*	54.2*	-17.2
CSc1ccc(CN2CCC(n3nccc3NC(=O)C3CCOC3)CC2)cc1 (stereo unspecified)	7.2	14.5	0.9	/	12.3	12.9
C=C(C)COc1ccc(-c2nc(N)ncc2-c2ccc(OC)cc2)c(O)c1	/	/	/	102.8*	/	/
CO[C@H]1/C=C/O[C@@]2(C)Oc3c(C)c(O)c4c(O)c(c(C=NN5CCN(C)CC5)c(O)c4c3C2=O)NC(=O)/C(C)=C\C=C\[C@H](C)[C@H](O)[C@@H](C)[C@@H](O)[C@@H](C)[C@H](OC(C)=O)[C@@H]1C	0.5	25.4	54.6*	/	-11.0	-6.9
N=C1SC(c2ccccc2)C(=O)N1c1ncc(Cc2ccccc2Cl)s1 (stereo unspecified)	2.1	13.7	0.9	-3.7	14.6	-6.0
Cc1cc(C)n(CCCNC(=O)C2CC(=O)N(Cc3ccccc3)C2)n1 (stereo unspecified)	8.0	3.8	-17.4	/	19.7	14.3
CC/C(=N/OC(=O)c1cccc(C)c1)C(=O)c1cccs1	-2.4	0.5	-17.9	75.1*	-10.1	3.0
Cc1cc(C)c(O)c(-c2cc(C(=O)Nc3ccc(S(=O)(=O)N4CCOCC4)cc3)[nH]n2)c1	-4.6	-5.1	7.1	85.2*	59.0*	2.8
CCc1ccc(NC(=O)NCC2CCN(c3ccc(OC)cc3)C2)cc1 (stereo unspecified)	-11.9	6.2	-30.0	47.6	18.1	7.4
C[C@H]1NS(=O)(=O)c2ccc(Br)cc2O[C@H]1c1ccccc1	-0.1	5.8	-3.5	/	-16.2	9.6
Clc1cccc(NCc2nnc(SCc3ccccc3)o2)c1	-12.9	-38.2	10.4	70.8*	-23.6	-11.1
COc1ccc(-c2cc(NC=O)c3ncc(-c4cccc(OC)c4)n3c2)cc1	/	-42.5	-19.8	/	19.0	-19.5
SMILES	TRPM1 prom inh	HIF-2a block	CF NFkB block	CHOP inh	Peg3 promoter	KKLEB cytotox
COc1ccc(NC(=O)CON=CC(=O)Nc2ccc(C)cc2)c(OC)c1	-3.0	-0.6	15.8	/	9.6	0.2
CS(=O)(=O)c1ccc(C(=O)OCc2nnc(-c3ccc(Cl)cc3)o2)cc1[N+](=O)[O-]	25.1	-12.1	12.3	79.2*	103.6*	-19.1
O=C(O)c1cccc(NS(=O)(=O)c2cc(S(=O)(=O)c3ccc(Cl)cc3)ccc2Cl)c1	8.3	8.3	-10.9	/	2.9	-2.4
Cc1ccc(-c2cc(C(=O)NCc3cnn(C)c3C)c3cc(Br)ccc3n2)cc1	-13.8	-95.9	-9.2	78.0*	-74.8	-2.3
COc1ccc(N(C(=O)Cn2nnc(-c3ccc(F)cc3)n2)C(C)C(=O)NC2CCCC2)cc1 (stereo unspecified)	10.3	15.5	17.0	/	21.1	-4.3
O=C(Nc1ccccc1)c1nnsc1S(=O)c1ccc(Cl)cc1 (stereo unspecified)	23.6	34.5	56.2*	75.1*	87.7*	-25.0
O=C(O)C1C2CCC1C(O)C2 (stereo unspecified)	/	12.6	-22.4	/	10.3	1.0
OCCN1CCN(c2ncnc3c2c(-c2ccccc2)cn3-c2ccc(Br)cc2)CC1	-22.6	16.6	14.4	69.1	35.4	-9.3
c1ccc(Nc2nn[nH]n2)cc1	9.5	11.7	2.7	82.1*	-3.5	4.8
CC(Oc1ccc(Cl)cc1Cl)C(=O)NCCC1=CCCCC1 (stereo unspecified)	7.3	18.8	21.8	90.3*	11.3	-7.2
CC1(C(=O)Nc2cccc3cccnc23)CCN1Cc1ccc(-c2ccccc2)o1 (stereo unspecified)	/	10.9	-24.5	/	15.1	22.7
O=C(CSCc1ccc(Cl)cc1)N/N=C/c1c(Cl)cccc1Cl	-1.6	9.7	-12.7	91.7*	12.0	7.5
c1csc(-c2csc(-c3cccs3)n2)c1	-35.7	-253.8	3.0	77.0*	-205.5	-2.0
COc1ccc(NC(=O)c2cc(-c3cc(Cl)ccc3C)n[nH]2)c(OC)c1	/	-5.3	12.6	/	1.2	-9.2
CN(C)CCNC(=O)/C(=C/c1ccc(-c2ccc(Cl)cc2Cl)o1)NC(=O)c1ccccc1	94.9*	12.6	26.9	44.6	111.3*	-27.0
Cc1nnc(Sc2cc(NCCCO)c([N+](=O)[O-])c3nonc23)s1	75.0*	32.2	-7.2	-50.8	56.1*	6.2
Fc1ccc(C(c2ccc(F)cc2)N2CCN(C/C=C/c3ccccc3)CC2)cc1	-10.2	-21.6	14.2	84.3*!	-10.1	-9.0
O=[N+]([O-])c1ccc(-c2cnc(SC(c3ccccc3)c3ccccc3)[nH]2)cc1	0.1	9.4	-24.2	73.1*	53.1*	2.3
CCCCN(CCCC)S(=O)(=O)c1ccc(NC(=O)Cc2cccs2)cc1	17.6	10.7	8.4	81.7*	30.4	-0.6
O=C(COC(=O)CC1CC2CCC1C2)NC(=O)NCc1ccco1 (stereo unspecified)	-4.8	12.5	1.9	81.8*	11.9	-0.2
COc1ccc(CCNC[C@@H](O)c2ccc(O)cc2)cc1OC	/	/	/	-14.1	/	/
NC(CCc1ccccc1)c1csc(Nc2ccccn2)n1 (stereo unspecified)	/	0.6	-11.2	/	25.2	-11.4

Screens (PubChem BioAssay)
